# Read-outs that look alike come from different tables or passages of the source. The whole screen tested about 3,300 compounds, of which about 60 (2%) showed an effect of 50% or more. What follows is part of a selection rich in strong results, with near analogues and random picks from the rest.
# Tested on: HCoV-OC43
# Parameters: species or system RD; HTS, protection from HCoV-OC43 induced cell death, luminescent cell viability (CellCounting-Lite 2.0), inhibition rate
# Settings: 24 h post infection, 1 h compound pre-incubation, 10 µM, inhibitor
Compound,OC43 Inhibition rate,"OC43 Inhibition rate (OC43 Inhibition rate, 24 h)"
C[C@H](CCC(=O)NCCS(=O)(=O)O)[C@H]1CC[C@H]2[C@@H]3C[C@H](O)[C@@H]4C[C@H](O)CC[C@]4(C)[C@H]3CC[C@]12C [Taurohyodeoxycholic acid],-1.1%,–
COc1cccc(O)c1C(=O)O [2-Hydroxy-6-methoxybenzoic acid],0%,–
CCCCCCC/C=C\C(=O)O [(Z)-2-Decenoic acid],29.5%,–
CC(C)=CCC1C(=O)C(C(=O)CC(C)C)=C(O)C(O)(CC=C(C)C)C1=O (centres unmarked) [Humulone],-1%,–
"Oc1ccc(O)c(O)c1 [1,2,4-Trihydroxybenzene]",-0.2%,–
COc1c2c(cc3oc(C)cc(=O)c13)OC(C(C)(C)O[C@@H]1O[C@H](CO)[C@@H](O)[C@H](O)[C@H]1O)C2 (some centres unmarked) [5-O-Methylvisammioside],0.3%,–
C=C(C)[C@H](C)c1cc(/C=C/C(=O)c2ccc(O)cc2)c(OC)cc1O [Licochalcone E],55.6%,–
COc1c(/C=C/C(=O)c2ccc(O)cc2)ccc(O)c1O [Licochalcone B],45.6%,–
COc1cc(O)ccc1/C=C/C(=O)c1ccc(O)cc1 [Echinatin],46.1%,–
O=C1C[C@@H](c2ccc(O[C@@H]3O[C@H](CO)[C@@H](O)[C@H](O)[C@H]3O)cc2)Oc2cc(O[C@@H]3OC[C@](O)(CO)[C@H]3O)ccc21 [Liguiritigenin-7-O-D-apiosyl-4'-O-D-glucoside],1.2%,–
CCC(O)C(=O)O (centres unmarked) [Sodium 2-hydroxybutanoate],-6%,–
C[C@@H]1CC[C@]2(C(=O)O[C@@H]3O[C@H](CO)[C@@H](O)[C@H](O)[C@H]3O)CC[C@]3(C)C(=CC[C@@H]4[C@@]5(C)C[C@@H](O)[C@H](O)C(C)(C)[C@@H]5CC[C@]43C)[C@@H]2[C@]1(C)O [Rosamultin],1%,–
CC(C)=C[C@@H]1CO[C@]23C[C@]4(CO2)[C@H](CC[C@@H]2[C@@]5(C)CC[C@H](O[C@@H]6OC[C@H](O)[C@H](O[C@@H]7O[C@H](COS(=O)(=O)O)[C@@H](O)[C@H](O)[C@H]7O)[C@H]6O[C@@H]6O[C@@H](CO)[C@H](O)[C@H]6O)C(C)(C)[C@@H]5CC[C@]24C)[C@H]3[C@@]1(C)O [Bacopaside I],0.8%,–
O=C1NCN(c2ccccc2)C12CCN(CCCOc1ccc(F)cc1)CC2 [Spiramide],69.6%,–
CC(=O)O[C@]12CCC(C(=O)O)=CC[C@]13CC[C@H]2[C@@](C)(/C=C/C=C(\C)C(=O)O)OC3=O [Pseudolaric Acid C2],3.3%,–
Cn1cncc1C[C@H](N)C(=O)O [3-Methyl-L-histidine],-5.7%,–
CC[C@@H](C)O [(R)-(-)-2-Butanol],0.1%,–
CC(=O)N[C@@H](CCCCN)C(=O)O [Acetyl-L-lysine],-0.1%,–
COc1cc2c(cc1OC)[C@@H](Cc1ccc(O)c(Oc3cc4c(cc3OC)CCN(C)[C@@H]4Cc3ccc(O)cc3)c1)N(C)CC2 [Liensinine],–,54.6%
COc1cc2c(cc1OC)[C@@H](Cc1ccc(O)c(Oc3cc4c(cc3OC)CCN(C)[C@@H]4Cc3ccc(O)cc3)c1)N(C)CC2 [Liensinine (Diperchlorate)],–,24.8%
COc1cc2c(cc1OC)[C@@H](Cc1ccc(O)c(Oc3cc4c(cc3OC)CCN(C)[C@@H]4Cc3ccc(O)cc3)c1)N(C)CC2 [Liensinine (perchlorate)],–,0.4%
CCCCCCCC/C=C/CCCCCCCC(=O)O [Elaidic acid],-0.4%,–
"O=C(/C=C/c1ccc(O)c(O)c1)O[C@@H]1[C@H](O)C[C@@](O)(C(=O)O)C[C@H]1OC(=O)/C=C/c1ccc(O)c(O)c1 [4,5-Dicaffeoylquinic acid]",-0.7%,–
C=C1[C@H](OC(=O)/C=C(\C)CC)C[C@@H](C(C)C)[C@@H]2[C@@H]([C@@H](C)OC(C)=O)C(=O)C[C@@H]12 [Tussilagone],60.7%,–
O=C(/C=C/C=C/c1ccccc1)CCc1ccccc1 [Alnustone],1.1%,–
C[C@@H]1O[C@@H](Oc2cc(O)c3c(=O)c(O)c(-c4ccc(O)cc4)oc3c2O)[C@H](O)[C@H](O)[C@H]1O [Rhodionin],0.2%,–
CCCCCCCCCCCCCCCCCCCCCCCCCCCC(=O)O [Octacosanoic acid],-0.6%,–

Compound,OC43 Inhibition rate,"OC43 Inhibition rate (OC43 Inhibition rate, 24 h)"
C[C@@H]1O[C@@H](O[C@H]2[C@H](OC(=O)[C@]34CCC(C)(C)C[C@H]3C3=CC[C@@H]5[C@@]6(C)C[C@H](O)[C@@H]7O[C@@H]8O[C@H](CO)[C@@H](O)[C@H](O)[C@H]8O[C@@H]8OC[C@H](O)[C@H](O)[C@H]8OC(=O)C[C@@](C)(O)CC(=O)OC[C@@]7(C)[C@@H]6CC[C@@]5(C)[C@]3(C)CC4)OC[C@H](O)[C@@H]2O)[C@H](O)[C@H](O[C@@H]2OC[C@@H](O)[C@H](O)[C@H]2O)[C@H]1O [Tubeimoside I],57.2%,–
C[C@@H]1O[C@H]2O[C@H]3[C@@H](OC[C@H](O)[C@@H]3O)OC(=O)[C@]34CCC(C)(C)C[C@H]3C3=CC[C@@H]5[C@@]6(C)C[C@H](O)[C@H](O[C@@H]7O[C@H](CO)[C@@H](O)[C@H](O)[C@H]7O[C@@H]7OC[C@H](OC(=O)C[C@](C)(O)CC(=O)O[C@@H]1[C@@H](O[C@@H]1OC[C@@H](O)[C@H](O)[C@H]1O)[C@H]2O)[C@H](O)[C@H]7O)[C@@](C)(CO)[C@@H]6CC[C@@]5(C)[C@]3(C)C[C@H]4O [Tubeimoside II],-2.8%,–
C[C@@H]1O[C@@H](O[C@H]2[C@H](O[C@H]3CC[C@@]4(C)[C@@H](CC[C@]5(C)[C@@H]4CC=C4[C@@H]6CC(C)(C)CC[C@]6(C(=O)O[C@@H]6O[C@H](CO[C@@H]7O[C@H](CO)[C@@H](O)[C@H](O)[C@H]7O)[C@@H](O)[C@H](O)[C@H]6O)CC[C@]45C)[C@]3(C)CO)OC[C@H](O)[C@@H]2O)[C@H](O)[C@H](O[C@@H]2O[C@H](CO)[C@@H](O)[C@H](O)[C@H]2O)[C@H]1O [Macranthoidin A],-0.3%,–
CC1(C)CC[C@]2(C(=O)O)CC[C@]3(C)C(=CC[C@@H]4[C@@]5(C)CC[C@H](O[C@@H]6O[C@H](C(=O)O)[C@@H](O)[C@H](O[C@@H]7OC[C@@H](O)[C@H](O)[C@H]7O[C@@H]7O[C@H](CO)[C@@H](O)[C@H](O)[C@H]7O)[C@H]6O)C(C)(C)[C@@H]5CC[C@]43C)[C@@H]2C1 [Oleanolic acid-3-O-glucosyl(1-2)xylyl(1-3)glucosiduronic acid],-0.1%,–
CC(=O)c1ccc2ccccc2c1 [2-Acetonaphthone],-1.5%,–
c1cncnc1 [Pyrimidine],-0.5%,–
Nc1nc(O)c2[nH]nnc2n1 [8-Azaguanine],54.4%,–
C/C=C/C=C/C(=O)O [Potassium sorbate],–,1.3%
C=C1CCC2(C(C)C)CC12 (centres unmarked) [Sabinene],-0.5%,–
C[C@@H](O)CC(=O)O [(R)-3-Hydroxybutanoic acid],–,-0.8%
CC(=O)[C@H]1CC[C@H]2[C@@H]3CC=C4C[C@@H](O)CC[C@]4(C)[C@H]3CC[C@]12C [Pregnenolone],1.3%,–
C[C@H]1[C@H]2CC[C@H]3[C@@H]4CC=C5C[C@@H](N(C)C)CC[C@]5(C)[C@H]4CC[C@]23CN1C [Conessine],52.4%,–
C[C@]12CC[C@H]3[C@@H](CC=C4C[C@@H](O)CC[C@@]43C)[C@@H]1CC[C@@H]2C(=O)CO [21-Hydroxypregnenolone],-0.2%,–
CC1(C)CC[C@]2(C(=O)O)CC[C@]3(C)C(=CC[C@@H]4[C@@]5(C)CC[C@@H](O)C(C)(C)[C@@H]5CC[C@]43C)[C@@H]2C1 [3-Epioleanolic acid],-0.6%,–
OC1OC[C@@H](O)[C@H](O)[C@@H]1O (stereo partly drawn) [D-Lyxose],-0.4%,–
C=C1C(=O)[C@]23[C@H](O)[C@H]1CC[C@H]2[C@@]12CO[C@]3(O)[C@@H](O)[C@@H]1C(C)(C)CC[C@@H]2O [Oridonin],17.2%,–
C=C1C(=O)[C@@]23[C@@H]4OC5O[C@@]2(O)[C@@H](O)[C@@H]2C(C)(C)CC[C@@H](O)[C@]52[C@@H]3CC[C@@H]14 [ponicidin],75.9%,–
C=C1C(=O)[C@@]23[C@H](O)C[C@@H]4C(C)(C)CC[C@H](O)[C@@]4(CO)[C@@H]2CC[C@@H]1[C@H]3O [Kamebakaurin],-2.9%,–
"CC(C)(CC(=O)O)CC(=O)O [3,3-Dimethylglutaric acid]",-0.3%,–
"C/C=C(/C)C(=O)OC(C)(C)[C@@H]1Cc2c(ccc3ccc(=O)oc23)O1 [Columbianadin, columbianadin]",107.6%,–
C/C=C(/C)C(=O)O[C@@H]1c2c(ccc3ccc(=O)oc23)OC(C)(C)[C@@H]1OC(=O)/C(C)=C\C [(-)-Anomalin],32.9%,–
C/C=C(\C)C(=O)OC1c2c(ccc3ccc(=O)oc23)OC(C)(C)C1OC(=O)/C(C)=C/C (centres unmarked) [Praeruptorin B],7.3%,–
Nc1ccccc1C(=O)C[C@@H](N)C(=O)O [D-Kynurenine],-6.1%,–
CCCCC/C=C\C/C=C\CCCCCCCC(=O)NCc1ccccc1 [N-Benzyllinoleamide],40%,–
CCCCCCCCCCCCCCCCCC(=O)NCc1ccccc1 [N-Benzyloctadecanamide],-0.1%,–
CCCCCCCC/C=C\CCCCCCCC(=O)NCc1ccccc1 [N-Benzyloleamide],56.9%,–

# — paper PMC12431657, “Discovery and mechanistic insights of dibenzoylmethane as a broad spectrum inhibitor of coronavirus” (PLOS Pathogens, 2025)
